Laboratory results as given in PubChem BioAssay (EPA / NIEHS).
Inconclusive results are not listed. More than one record can exist for a structure, and the calls need not agree. Activity calls are given as the source filed them. Rule for the calls, unless noted: active = hit-call score of the fitted dose curve at least 0.9, where 1 is the maximum; inconclusive = response in the unintended direction; inactive = score below 0.9.

What was measured:
[1] = target: Estrogen receptor (Homo sapiens) (UniProt P03372); assay: OT_ERa_GFPERaERE_0480: Odyssey Thera (OT) 8-hour HeLa Transcription Induction Assay for Estrogen Receptor (AID 2283381; active = hit-call score of the fitted dose curve at least 0.9, where 1 is the maximum; inactive = score below 0.9)
Procedure, shortened: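 Cells (HeLa) receive compound; after 8 h, reporter fluorescence is imaged and quantified by high-content analysis. Gain-of-signal relative to DMSO gives the endpoint.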

[2] = target: Estrogen receptor (Homo sapiens) (UniProt P03372); assay: OT_ERa_GFPERaERE_0120: Odyssey Thera (OT) 2-hour HeLa Transcription Induction Assay for Estrogen Receptor (AID 2283382)
Procedure, shortened: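 Measures ESR1 pathway reporter gain-of-signal in HeLa cells after a 2-hour treatment, detected as fluorescent protein induction by microscopy, DMSO as baseline.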

[3] = target: Retinoic acid receptor RXR-alpha (Homo sapiens) (UniProt P19793); assay: OT_NURR1_NURR1RXRa_0480: Odyssey Thera (OT) 8-hour HEK293T Protein Complementation Assay for Nurr1/retinoid X receptor (RXR) (AID 2283385)
Procedure, shortened: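 Compounds are applied to HEK293T cells carrying Nurr1 and RXRα linked to reporter fragments. After 8 h, fluorescence intensity reports heterodimer formation, with DMSO as baseline.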

[4] = target: Retinoic acid receptor RXR-alpha (Homo sapiens) (UniProt P19793); assay: OT_NURR1_NURR1RXRa_1440: Odyssey Thera (OT) 24-hour HEK293T Protein Complementation Assay for Nurr1/retinoid X receptor (RXR) (AID 2283386)
Procedure, shortened: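 Measured as fluorescence from a reconstituted split reporter, this 24 h HEK293T complementation assay scores compound-induced gain of Nurr1/RXRα association relative to DMSO.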

[5] = read-out: Tumor necrosis factor receptor superfamily member 6 (Homo sapiens) (UniProt P25445); assay: LTEA_HepaRG_FAS: Life Technologies and Expression Analysis (LTEA) Assay for Fas cell surface death receptor (FAS) using HepaRG (AID 2283447; active = hit-call score of the fitted dose curve at least 0.9, where 1 is the maximum; inactive = score below 0.9); details: mRNA level, 48 h; actives raise or lower the signal
Procedure, shortened: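 Differentiated HepaRG cells in serum-free induction medium were exposed 48 h to 8 half-log concentrations up to 100 uM in 0.5% DMSO, in duplicate. FAS mRNA was measured by qRT-PCR normalised to ACTB, GAPDH and POLR2A; bidirectional fit versus DMSO.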

[6] = target: Bile acid receptor (Homo sapiens) (UniProt Q96RI1); assay: OT_FXR_FXRSRC1_0480: Odyssey Thera (OT) 8-hour HEK293T Protein-Complementation Assay for Farnesoid X receptor/SRC-1 Co-activator (AID 2283383)
Procedure, shortened: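 Co-activator recruitment to FXR was measured in living HEK293T cells, where interaction of the two fused partners restored an active fluorescent reporter. Signal gain after 8 h treatment was referenced to DMSO.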

[7] = target: Peroxisome proliferator-activated receptor gamma (Homo sapiens) (UniProt P37231); assay: OT_PPARg_PPARgSRC1_0480: Odyssey Thera (OT) 8-hour Protein-Complementation Assay for Peroxisome Proliferator-activated Receptor Gamma / SRC-1 Co-activator (AID 2283387)
Procedure, shortened: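 Protein-fragment complementation in HEK293T: Venus YFP halves (residues 1-158, 159-239, mutated to IFP1/IFP2) fused to PPARg/SRC-1. 8 h exposure; N/C ratio at 488 nm; DMSO negative control.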

[8] = target: Peroxisome proliferator-activated receptor gamma (Homo sapiens) (UniProt P37231); assay: OT_PPARg_PPARgSRC1_1440: Odyssey Thera (OT) 24-hour Protein-Complementation Assay for Peroxisome Proliferator-activated Receptor Gamma/ SRC-1 Co-activator (AID 2283388)
Procedure, shortened: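 HEK293T transiently transfected with PPARg/SRC-1 split-Venus YFP fusions 48 h before dosing, then treated 24 h at 37C. Fixed cells imaged; nuclear/cytoplasmic 488 nm fluorescence ratio, gain of signal versus DMSO.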

[9] = target: Estrogen receptor beta (Homo sapiens) (UniProt Q92731); assay: OT_ER_ERbERb_1440: Odyssey Thera (OT) 24-hour HEK293T Protein-Complementation Assay for Estrogen Receptor-beta/-beta Homodimer (AID 2283380);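 note: scored as signal increase over DMSO baseline for both agonists and antagonists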
Procedure, shortened: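 HEK293T cells stably expressing ER beta LBD (aa 310-547) homodimer fragment-complementation reporter, dosed 24 h. Cells formaldehyde-fixed, Draq5-stained; gain in nuclear (agonist) or nuclear plus cytoplasmic (antagonist) fluorescence versus DMSO read by laser scanning cytometry.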

[10] = CEETOX_H295R_OHPROG: CeeTox H295R High-throughput Steroidogenesis Assay for OH-Progesterone (OHPROG) (AID 2283435; active = hit-call score of the fitted dose curve at least 0.9, where 1 is the maximum; inactive = score below 0.9); details: actives raise or lower the signal
Procedure, shortened: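 Secreted 17alpha-hydroxyprogesterone is read by tandem MS from media of forskolin-primed H295R cells dosed with chemical for 48 h. Activity is fitted in both directions against DMSO baseline; cytotoxic concentrations are re-tested diluted.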

[11] = CEETOX_H295R_ESTRADIOL: CeeTox H295R High-throughput Steroidogenesis Assay for Estradiol (AID 2283440; active = hit-call score of the fitted dose curve at least 0.9, where 1 is the maximum; inactive = score below 0.9;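 note: estradiol secreted into medium quantified by LC-MS/MS after dansyl derivatisation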); details: actives raise or lower the signal
Procedure, shortened: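 H295R cells pre-stimulated 48 h with 10 uM forskolin, then exposed 48 h to chemical in 0.1% DMSO. Medium estradiol quantified by MTBE extraction, dansyl derivatisation and HPLC-MS/MS; bidirectional fit versus DMSO; MTT viability required >/=70%.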

[12] = CEETOX_H295R_ESTRONE: CeeTox H295R High-throughput Steroidogenesis Assay for Estrone (AID 2283441; active = hit-call score of the fitted dose curve at least 0.9, where 1 is the maximum; inactive = score below 0.9;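 note: estrone secreted into medium measured by LC-MS/MS after dansyl derivatization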); details: actives raise or lower the signal
Procedure, shortened: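 H295R cells; 48 h forskolin (10 uM) prestimulation; 48 h compound exposure, 0.1% DMSO final. Medium estrone: MTBE extraction, dansyl derivatization, HPLC-MS/MS. Bidirectional fit vs DMSO.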

[13] = CEETOX_H295R_11DCORT: CeeTox H295R High-throughput Steroidogenesis Assay for 11-Deoxycortisol (11DCORT) (AID 2283432; active = hit-call score of the fitted dose curve at least 0.9, where 1 is the maximum; inactive = score below 0.9); details: actives raise or lower the signal
Procedure, shortened: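 Adrenal carcinoma line H295R, run per OECD 456 with minor changes, was forskolin-stimulated (10 uM, 48 h) before a 48 h chemical exposure at 0.1% DMSO. Secreted 11-deoxycortisol was quantified by HPLC-MS/MS.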

[14] = CEETOX_H295R_CORTIC: CeeTox H295R High-throughput Steroidogenesis Assay for Corticosterone (CORTIC) (AID 2283437; active = hit-call score of the fitted dose curve at least 0.9, where 1 is the maximum; inactive = score below 0.9;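 note: corticosterone secreted into medium quantified by mass spectrometry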); details: actives raise or lower the signal
Procedure, shortened: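 H295R adrenal cells prestimulated 48 hours with 10 uM forskolin, then exposed 48 hours to chemical in 0.1% DMSO. Corticosterone in medium measured by HPLC-MS/MS after MTBE extraction; MTT viability in the same wells; bidirectional fit versus DMSO.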

[15] = CEETOX_H295R_CORTISOL: CeeTox H295R High-throughput Steroidogenesis Assay for Cortisol (AID 2283438; active = hit-call score of the fitted dose curve at least 0.9, where 1 is the maximum; inactive = score below 0.9;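 note: cortisol secreted into medium quantified by LC-MS/MS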); details: actives raise or lower the signal
Procedure, shortened: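 Human adrenocortical H295R cells (passage ≤10) received test chemicals for 48 h after forskolin priming. Secreted cortisol was measured by LC-MS/MS.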

[16] = CEETOX_H295R_DOC: CeeTox H295R High-throughput Steroidogenesis Assay for DOC (AID 2283439; active = hit-call score of the fitted dose curve at least 0.9, where 1 is the maximum; inactive = score below 0.9); details: actives raise or lower the signal
Procedure, shortened: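 Secreted DOC was quantified from H295R media by HPLC-MS/MS after 48 h chemical exposure following 48 h forskolin (10 uM) prestimulation. Values were fitted in both directions relative to DMSO, the negative control and baseline.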

[17] = CEETOX_H295R_PROG: CeeTox H295R High-throughput Steroidogenesis Assay for Progesterone (PROG) (AID 2283442; active = hit-call score of the fitted dose curve at least 0.9, where 1 is the maximum; inactive = score below 0.9); details: actives raise or lower the signal
Procedure, shortened: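 H295R adrenal cells prestimulated 48 h with 10 uM forskolin, then exposed 48 h to test chemical in 0.1% DMSO. Progesterone in medium quantified by HPLC-MS/MS after MTBE extraction; viability checked by MTT in same wells.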

Chain of Peroxisome proliferator-activated receptor gamma (Homo sapiens) (P37231 whole entry, looked up, the tested form may be a part): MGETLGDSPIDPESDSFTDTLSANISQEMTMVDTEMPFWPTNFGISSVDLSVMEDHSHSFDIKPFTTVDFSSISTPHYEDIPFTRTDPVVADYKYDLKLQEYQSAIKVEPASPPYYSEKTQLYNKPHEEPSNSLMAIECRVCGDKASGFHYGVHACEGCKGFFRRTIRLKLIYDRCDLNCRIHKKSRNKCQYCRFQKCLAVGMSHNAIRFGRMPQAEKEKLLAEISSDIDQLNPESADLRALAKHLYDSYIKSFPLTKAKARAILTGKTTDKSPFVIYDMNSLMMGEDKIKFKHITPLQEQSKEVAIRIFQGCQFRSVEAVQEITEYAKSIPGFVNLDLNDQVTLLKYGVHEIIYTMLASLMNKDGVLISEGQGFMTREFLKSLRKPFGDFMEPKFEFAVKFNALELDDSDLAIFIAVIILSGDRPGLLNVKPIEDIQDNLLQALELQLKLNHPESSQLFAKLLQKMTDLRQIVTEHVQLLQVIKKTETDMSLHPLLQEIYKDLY
Chain of Estrogen receptor (Homo sapiens) (P03372 whole entry, looked up): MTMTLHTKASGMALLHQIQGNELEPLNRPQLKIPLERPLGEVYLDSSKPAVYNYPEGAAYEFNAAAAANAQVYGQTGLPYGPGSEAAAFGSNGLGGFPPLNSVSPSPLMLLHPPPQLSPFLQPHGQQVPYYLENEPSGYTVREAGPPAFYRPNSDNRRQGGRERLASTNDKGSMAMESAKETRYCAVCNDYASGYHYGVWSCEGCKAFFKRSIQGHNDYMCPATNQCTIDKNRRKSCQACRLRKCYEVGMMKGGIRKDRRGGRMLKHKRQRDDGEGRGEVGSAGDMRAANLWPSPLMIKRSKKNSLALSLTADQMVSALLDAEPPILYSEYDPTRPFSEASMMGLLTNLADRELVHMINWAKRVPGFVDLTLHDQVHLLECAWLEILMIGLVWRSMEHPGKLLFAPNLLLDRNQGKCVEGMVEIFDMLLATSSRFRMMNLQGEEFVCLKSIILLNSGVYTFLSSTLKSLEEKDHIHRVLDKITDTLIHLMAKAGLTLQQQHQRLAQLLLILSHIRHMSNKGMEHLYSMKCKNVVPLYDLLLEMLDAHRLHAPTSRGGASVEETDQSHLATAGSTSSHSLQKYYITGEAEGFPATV
Chain of Retinoic acid receptor RXR-alpha (Homo sapiens) (P19793 whole entry, looked up, the tested form may be a part): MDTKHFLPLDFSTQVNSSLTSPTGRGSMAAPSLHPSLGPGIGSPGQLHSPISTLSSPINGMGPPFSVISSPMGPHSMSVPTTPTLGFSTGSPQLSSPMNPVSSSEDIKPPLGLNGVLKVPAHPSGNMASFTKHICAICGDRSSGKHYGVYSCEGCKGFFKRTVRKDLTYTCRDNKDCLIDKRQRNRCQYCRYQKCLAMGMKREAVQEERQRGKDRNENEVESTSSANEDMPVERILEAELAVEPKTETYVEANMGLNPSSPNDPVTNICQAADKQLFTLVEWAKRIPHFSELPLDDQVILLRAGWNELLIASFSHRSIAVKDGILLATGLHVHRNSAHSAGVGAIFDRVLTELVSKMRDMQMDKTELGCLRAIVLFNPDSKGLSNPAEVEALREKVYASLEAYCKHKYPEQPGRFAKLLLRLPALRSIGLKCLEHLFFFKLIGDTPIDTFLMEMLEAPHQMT
Chain of Bile acid receptor (Homo sapiens) (Q96RI1 whole entry, looked up, the tested form may be a part): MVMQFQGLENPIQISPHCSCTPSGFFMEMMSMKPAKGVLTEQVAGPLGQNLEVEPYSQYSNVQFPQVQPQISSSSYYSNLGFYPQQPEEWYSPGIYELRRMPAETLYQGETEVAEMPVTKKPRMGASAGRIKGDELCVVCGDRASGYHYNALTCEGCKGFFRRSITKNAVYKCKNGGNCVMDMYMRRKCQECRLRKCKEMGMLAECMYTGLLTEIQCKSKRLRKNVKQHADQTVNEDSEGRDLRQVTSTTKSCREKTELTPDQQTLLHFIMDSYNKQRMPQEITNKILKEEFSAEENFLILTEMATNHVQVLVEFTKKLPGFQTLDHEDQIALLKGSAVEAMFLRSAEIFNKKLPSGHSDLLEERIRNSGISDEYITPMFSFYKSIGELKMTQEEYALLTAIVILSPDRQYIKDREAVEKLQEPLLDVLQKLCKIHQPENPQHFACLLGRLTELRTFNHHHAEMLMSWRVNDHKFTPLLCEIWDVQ
Chain of Estrogen receptor beta (Homo sapiens) (Q92731 whole entry, looked up, the tested form may be a part): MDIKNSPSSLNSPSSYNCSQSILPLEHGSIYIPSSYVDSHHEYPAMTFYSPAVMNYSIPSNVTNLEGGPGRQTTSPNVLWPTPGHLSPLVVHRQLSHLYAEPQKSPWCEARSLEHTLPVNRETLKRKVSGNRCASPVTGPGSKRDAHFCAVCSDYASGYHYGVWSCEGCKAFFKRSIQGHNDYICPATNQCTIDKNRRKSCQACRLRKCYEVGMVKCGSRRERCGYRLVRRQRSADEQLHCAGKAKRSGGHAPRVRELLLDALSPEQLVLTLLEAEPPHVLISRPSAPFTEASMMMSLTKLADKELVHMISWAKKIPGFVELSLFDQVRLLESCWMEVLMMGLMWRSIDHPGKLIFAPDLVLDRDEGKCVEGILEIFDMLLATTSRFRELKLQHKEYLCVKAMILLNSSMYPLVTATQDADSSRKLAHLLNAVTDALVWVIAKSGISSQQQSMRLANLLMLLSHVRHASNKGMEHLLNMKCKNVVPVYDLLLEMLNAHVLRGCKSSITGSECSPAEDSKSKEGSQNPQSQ

## NCCO
[1]
  outcome: inactive
[2]
  outcome: inactive
[3]
  outcome: inactive
[4]
  outcome: inactive
[5]
  outcome: inactive

## Cc1cc(=O)[nH]c(=S)[nH]1
[1]
  outcome: inactive
[2]
  outcome: inactive
[6]
  outcome: inactive
[3]
  outcome: inactive
[4]
  outcome: inactive
[7]
  outcome: inactive
[8]
  outcome: inactive
[5]
  outcome: inactive

## FC(F)(F)C(F)(F)C(F)(F)C(F)(F)C(F)(F)C(F)(F)CCI
[1]
  outcome: inactive
[2]
  outcome: inactive
[3]
  outcome: inactive
[4]
  outcome: inactive
[7]
  outcome: inactive
[8]
  outcome: inactive
[5]
  outcome: inactive

## OC[C@@H](O)[C@@H](O)[C@H](O)[C@H](O)CO
[1]
  outcome: inactive
[2]
  outcome: inactive
[3]
  outcome: inactive
[4]
  outcome: inactive
[7]
  outcome: inactive
[8]
  outcome: inactive
[5]
  outcome: inactive

## Cc1ccc2ncccc2c1
[1]
  outcome: inactive
[2]
  outcome: inactive
[7]
  outcome: inactive
[8]
  outcome: inactive
[5]
  outcome: inactive

## O=C(OCCCCCOC(=O)c1ccccc1)c1ccccc1
[1]
  outcome: inactive
[2]
  outcome: inactive
[3]
  AC50: 72.2 µM (active)
  outcome: inactive
[7]
  outcome: inactive
[8]
  outcome: inactive
[5]
  AC50: 1.08 µM (active)

## C[C@]12C=CC(=O)C=C1CC[C@@H]1[C@@H]2C(=O)C[C@@]2(C)[C@H]1CC[C@]2(O)C(=O)CO
[9]
  outcome: inactive
[1]
  outcome: inactive
[2]
  outcome: inactive
[4]
  outcome: inactive
[7]
  outcome: inactive
[8]
  outcome: inactive
[10]
  outcome: inactive
[11]
  outcome: inactive
[12]
  outcome: inactive
[5]
  outcome: inactive

## c1cc(-c2ccncc2)ccn1
[1]
  outcome: inactive
[2]
  outcome: inactive
[4]
  outcome: inactive
[7]
  outcome: inactive
[8]
  outcome: inactive
[13]
  outcome: inactive
[10]
  outcome: inactive
[14]
  outcome: inactive
[15]
  outcome: inactive
[16]
  outcome: inactive
[11]
  outcome: inactive
[12]
  outcome: inactive
[17]
  outcome: inactive
[5]
  outcome: inactive

## CCCCCCCCCCCCCCCCCC(=O)O
[1]
  outcome: inactive
[2]
  outcome: inactive
[3]
  outcome: inactive
[4]
  outcome: inactive
[7]
  outcome: inactive
[8]
  outcome: inactive
[5]
  outcome: inactive

## C=CCc1ccc(O)c(OC)c1
[1]
  outcome: inactive
[2]
  outcome: inactive
[3]
  outcome: inactive
[7]
  outcome: inactive
[8]
  outcome: inactive
[10]
  outcome: inactive
[17]
  outcome: inactive
[5]
  outcome: inactive

## C=CCOC(=O)c1ccccc1C(=O)OCC=C
[1]
  outcome: inactive
[2]
  AC50: 69.7 µM (active)
[6]
  outcome: inactive
[4]
  outcome: inactive
[7]
  outcome: inactive
[8]
  outcome: inactive
[5]
  outcome: inactive

## CC(CO)OC(C)CO (centres undefined) (tested in a mixture with another compound)
[1]
  outcome: inactive
[2]
  outcome: inactive
[3]
  outcome: inactive
[4]
  outcome: inactive
[7]
  outcome: inactive
[8]
  outcome: inactive
[5]
  outcome: inactive

## CCNc1cccc(C)c1
[1]
  outcome: inactive
[2]
  outcome: inactive
[3]
  outcome: inactive
[4]
  outcome: inactive
[7]
  outcome: inactive
[8]
  outcome: inactive
[5]
  outcome: inactive
